Test results reported in ChEMBL document CHEMBL1157539, “Thousands of chemical starting points for antimalarial lead identification” (Nature, 2010).

test system: Plasmodium falciparum; test: GSK_TCMDC: Inhibition of Plasmodium falciparum Dd2 in whole red blood cells, using parasite LDH activity as an index of growth. Test compounds present at 2uM; assay type: functional

First: C[C@@H](CNc1ccnc(Nc2ccc3[nH]c(=O)[nH]c3c2)n1)c1ccccc1
Second: Fc1ccc2[nH]c(-c3ccc(-c4ccc(CN5CCCCC5)cc4)cc3)nc2c1.O=C(O)C(F)(F)F
The Inhibition of the first is lower: 1% for the first, 100% for the second.

First: COc1c(C2=CCN(CCCCNC(=O)c3ccc(-c4ccc(C#N)cc4)cc3)CC2)ccc2c1CCCC2
Second: O=C(O)C(F)(F)F.Oc1ccc(CCNc2nc(NCc3cccc(-c4cc(C(F)(F)F)ccc4Cl)c3)nc(N3CCNCC3)n2)cc1
The Inhibition of the first is higher: 82% for the first, 8% for the second.

Compared with `Cc1ccccc1C1CCN(C2CCC(NC(=O)c3ccc(-c4cc(C(F)(F)F)nn4C)s3)CC2)CC1` (configuration not stated), `CC(=O)N1c2ccccc2C(C)=CC1(C)C` is lower in Inhibition: 68% for the first, 11% for the second.

test system: HepG2; test: GSK_TCMDC: Percent inhibition of human HepG2 cell line. Test compounds present at 10uM.; assay type: functional

First: Cc1cccc2nc(-c3ccc(-c4cccc(CNCCCN5CCCC5=O)c4)s3)[nH]c12.O=C(O)C(F)(F)F
Second: NCC1CCCN1Cc1ccc(-c2cccc(-c3nc4cc(F)ccc4[nH]3)c2)cc1.O=C(O)C(F)(F)F (configuration not stated)
The Inhibition of the first is lower: 14% for the first, 38% for the second.

Going from `CCCNCc1ccc(-c2ccc(CN(CCOC)C(=O)c3ccc([N+](=O)[O-])c(C)c3)cc2)nc1.O=C(O)C(F)(F)F` to `COc1cccc(CNC(=O)c2ccnc(-c3cccc(CN(C)C4CCN(C)CC4)c3)c2)c1.O=C(O)C(F)(F)F`, the Inhibition rises from 2% to 19%.

Going from `Cc1cc(N[C@@H](Cc2ccccc2)C(=O)NC2CCCC2)nc(Nc2ccccc2)n1.O=C(O)C(F)(F)F` to `COc1ccccc1CCNc1nc(C)cc(N[C@@H](Cc2ccccc2)C(=O)NCCOc2ccccc2)n1.O=C(O)C(F)(F)F`, the Inhibition rises from 3% to 20%.

Going from `CCC(CC)(Cc1ccccc1)NC(=O)[C@H](CC(C)C)Nc1ccc(C#N)c2ccccc12.O=C(O)C(F)(F)F` to `O=C(O)C(F)(F)F.O=[N+]([O-])c1cccc(CNCC2CCN(CCc3ccccc3)CC2)c1`, the Inhibition falls from 57% to 15%.

Going from `Cc1ccc(N2C(=O)C3C(C2=O)C2(c4ccccc4)C(=O)C3(c3ccccc3)C(c3ccccc3)=C2c2ccccc2)cc1` (configuration not stated) to `NC1=NC(c2ccccc2)(c2ccccc2)C(=O)N1C1CCCCC1.O=CO`, the Inhibition falls from 17% to 13%.

Compared with `C=CCc1cc(Cc2cnc(N)nc2N)cc(CCC)c1OC`, `CCOc1ccc(C=CC(=O)Nc2ccc3nc(N4CCOCC4)cc(C)c3c2)cc1OC` is higher in Inhibition: 3% for the first, 14% for the second.

`O=C(CN1CCN(C(C(=O)Nc2cc(C(F)(F)F)ccc2Cl)c2ccccc2)CC1)NC1CC1` (configuration not stated) and `O=C(NC1CCCCN(Cc2ccccc2O)C1)c1ccc(Cl)c(Cl)c1.O=C(O)C(F)(F)F` (configuration not stated) are the same in Inhibition: 0% for the first, 0% for the second.

Compared with `CC[C@H](C)CNC(=O)c1ccnc(-c2cccc(CN3CCC(N4CCCC4)CC3)c2)c1.O=C(O)C(F)(F)F`, `CC(C)(C)c1ccc(NC(=O)c2cccc(CN3CCCN(CC4CCCCC4)CC3)c2)cc1.O=C(O)C(F)(F)F` is higher in Inhibition: 0% for the first, 97% for the second.

First: Br.CC(C)(C)c1ccccc1OCCCON1C(=N)N=C(N)NC1(C)C
Second: CCCCC(CCCC)CN1C(=O)C(c2ccccc2)(c2ccccc2)N=C1N.O=CO
The Inhibition of the first is higher: 63% for the first, 28% for the second.

Going from `Fc1ccccc1-c1cc(Nc2ccncc2)nc(-c2cccnc2)n1` to `OC1(C(F)(F)F)CC(c2ccccc2)=NN1c1nncc(-c2ccccc2)n1` (configuration not stated), the Inhibition falls from 91% to 0%.

Going from `Cc1nc2c(-n3cc(Cn4ccnc4)c4ccccc43)ncnc2n1-c1ccc(Cl)cc1Cl` to `CCn1c2ccccc2c2cc(C=NN=c3cc(C)[nH]c4ccccc34)ccc21`, the Inhibition rises from 16% to 19%.

Going from `CC1CCCN(C(=O)C(C)Nc2cc(Cl)ccc2N2CCOCC2)C1` (configuration not stated) to `Cl.O=C(c1cccc(COc2ccc3c(c2)CCN(C2CCCC2)CC3)c1)N1CCN(c2ccncc2)CC1`, the Inhibition rises from 0% to 49%.

Going from `Cl.N=C(NCCCCC1CCCCC1)c1cccc(C(=N)NCCCCC2CCCCC2)n1` to `Cc1nn(-c2ccccc2)nc1C(=O)NC1CCN(CCNC(=O)c2ccc(Cl)c(Cl)c2)CC1.O=C(O)C(F)(F)F`, the Inhibition falls from 99% to 15%.

Compared with `CN(C)CCCN1C(=O)c2[nH]nc(-c3ccc(Cl)cc3O)c2C1c1ccc(Cl)cc1` (configuration not stated), `Cc1cc(C(=O)Nc2ccc3c(ccn3C3CCCN(Cc4ccc(C(F)(F)F)cc4F)CC3)c2)no1` (configuration not stated) is lower in Inhibition: 57% for the first, 19% for the second.

Compared with `OC(c1nnc(S)n1-c1ccccc1)C(O)c1nnc(S)n1-c1ccccc1` (configuration not stated), `O=C(Nc1ccc(OC(F)(F)F)cc1)NC1CCN(c2ccnc3ccccc23)CC1.O=C(O)C(F)(F)F` is higher in Inhibition: 18% for the first, 40% for the second.

Work on `CCOP(=O)(OCC)c1ccc(OC)c(-c2ccc[nH]2)c1` yielded an Inhibition of 0%.
